Among all 71,000 compounds or so, about 65 (0.09%) were called active. The call rests on the fitted dose curve; in most records, active means well fitted curve in the direction sought with a large enough effect; inconclusive means small, poorly fitted or top-dose-only effect; inactive means flat fitted curve, though single readings scatter. This excerpt belongs to a sample that is enriched for actives.
On the % scale 0 is the no-effect control and ±100 the full control effect; potency means the concentration at half of the fitted maximal effect.

Beta-lactamase (Escherichia coli (strain K12)), sequence (P00811 whole entry, looked up): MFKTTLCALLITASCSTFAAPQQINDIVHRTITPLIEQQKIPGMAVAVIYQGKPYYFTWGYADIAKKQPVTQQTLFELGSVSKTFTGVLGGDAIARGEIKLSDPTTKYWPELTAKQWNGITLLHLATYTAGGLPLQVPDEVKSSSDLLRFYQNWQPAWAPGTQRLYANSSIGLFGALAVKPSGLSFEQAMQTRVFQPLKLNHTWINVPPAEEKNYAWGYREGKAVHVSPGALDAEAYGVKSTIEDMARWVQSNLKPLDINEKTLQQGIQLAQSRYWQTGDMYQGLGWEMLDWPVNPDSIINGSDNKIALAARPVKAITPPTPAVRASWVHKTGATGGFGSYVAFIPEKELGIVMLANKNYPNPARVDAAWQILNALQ

This assay has as its target Beta-lactamase (Escherichia coli (strain K12)) (UniProt P00811). Description: Promiscuous and Specific Inhibitors of AmpC Beta-Lactamase (assay with detergent). To be noted: purified AmpC, nitrocefin hydrolysis with detergent; series mostly up to 28.7 µM; activity change, negative = inhibition: at the top concentration. How it is done: NIH Molecular Libraries Screening Centers Network [MLSCN]
NIH Chemical Genomics Center [NCGC]
PI Name: Shoichet, Brian K.
This aggregation profiling approach exploits the sensitivity of aggregate formation to detergent. Inhibition of b-lactamase is measured in the presence and absence of 0.01% Triton X-100. This particular assay had the prescence of 0.01% Triton X-100. See Pubchem assay "Promiscuous and Specific Inhibitors of AmpC Beta-Lactamase (assay without detergent)" for related screen. Compounds that inhibit only in the absence of detergent are considered likely promiscuous aggregators.
A screen of 1,030 compounds was performed in Brian Shoichet's lab in 96-well format. AmpC activity was measured by following the absorbance at 480 nm. Nitrocefin is a chromogenic substrate: while nitrocefin is yellow (lmax 390 nm), the product of its hydrolysis is red (lmax 486 nm, 17,000 M-1). AmpC beta lactamase was provided by Brian Shoichet and Brian Feng, UCSF.
NCGC Assay Protocol Summary:
20 mM phosphate buffer, pH 7.0
Triton X-100: No Detergent screen: 0.0001%, Detergent screen: 0.01%.
Buffer in columns 3 and 4 as negative control (no enzyme).
5.3 nM AmpC in columns 1, 2, 5-48. Titration of UCSF compound 9 control (from 10 mM, then 1:2) pin-transferred to column 2. Column 1 is neutral (100% activity).
Six uL of reagents were dispensed to 1536-well Greiner black clear bottom plates. Compounds and controls (23 nL) were transferred via Kalypsys PinTool. The plates were incubated for 15 min at room temperature, and then 2 uL of 800 uM solution of nitrocefin was added to start the reaction. The plates were immediately transferred to and read every 20 seconds for 4 min on ViewLux (Perkin-Elmer) High-throughput CCD imager using 480 nm absorbance protocol. During dispense, reagent bottles were kept submerged into 4 deg C water bath.
Keywords: NIH Roadmap, MLSCN, MLI, MLSMR, qHTS, NCGC, AmpC Beta-Lactamase, Aggregation
As for `COc1ccc(S(=O)(=O)N2CCC(C(=O)N3CCc4ccccc4C3)CC2)cc1OC`, the “activity change, negative = inhibition” value was -5.79% (inactive).
In the case of `COc1cc(C[C@H](C)N)c(OC)cc1I`, the activity change, negative = inhibition result was “inactive”.
Turning to `O=C1CCc2cc(S(=O)(=O)N3CCC(C(=O)NCc4ccccc4Cl)CC3)ccc2N1`, the “activity change, negative = inhibition” value was 11.6% (inactive).
Regarding `Cc1cccc(C)c1NC(=O)N1CC=C(n2c(=O)[nH]c3ccccc32)CC1`, the “activity change, negative = inhibition” value was -0.392% (inactive).
As to `CC(C)c1cc(CN(C)C)c(O)c(C(C)(C)C)c1`, the activity change, negative = inhibition is -4.5% [at 5.75 µM] (inactive).
In the case of `Cc1ccc(CNC(=O)CN2CCN(Cc3ccc(Cl)cc3)C2=O)cc1`, the “activity change, negative = inhibition” value was -1.23% (inactive).
On to `Cc1ccn2cc(-c3nonc3C)cc2c1`, for which the “activity change, negative = inhibition” value is 13.7% (inactive).
Turning to `Clc1ccc(CSc2nnc([C@@H]3CCCN3)o2)cc1`, the “activity change, negative = inhibition” value was -2.42% (inactive).
Same read-out and setting: with `CC(=O)NC(Cc1ccc(F)cc1)C(=O)O` (stereo not drawn) the figure was 1.35% (inactive); with `CC1=CC(=O)C2=C(C)C[C@H](O)[C@@H]3[C@@H](OC(=O)[C@H]3C)[C@H]12`, 0.4% (inactive); with `COc1ccccc1-c1nc(C(F)(F)F)c(OC)o1`, -3.4% (inactive).
As to `Cc1ccsc1-c1nc(CSCC(=O)NCCN2CCCC2)c(C)o1`, the “activity change, negative = inhibition” value was -5.81% (inactive).
For `Nc1nonc1-c1noc(-c2ccc(Br)o2)n1`, the “activity change, negative = inhibition” value was -1.42% (inactive).
The same measure, in the same setting: for `CCOC(=O)N1CCN(C(=O)c2n[nH]c(=O)c3ccccc23)CC1` the value was 0.673% (inactive); for `CCCCOc1ccc(Cl)cc1CSc1nncn1N`, -1.71% (inactive); for `COc1cc(C2C(C(=O)Nc3ccc(F)cc3)=C(C)Nc3nc(CCCO)nn32)cc(OC)c1OC` (stereo not drawn), 9.75% (inactive).
On to `CCCCOc1ccc(C(=O)NCc2ccco2)cc1`, for which the “activity change, negative = inhibition” value was 8.19% (inactive).
Turning to `O=C(c1ccco1)N1CCC[C@@]2(CCN(Cc3nccs3)C2)C1`, the “activity change, negative = inhibition” value is -4.4% (inactive).
In the case of `CCOc1cc2[nH]c(=S)n(CCCN3CCCC3=O)c(=O)c2cc1OCC`, the “activity change, negative = inhibition” value was -1.69% (inactive).
For the compound `CO[C@@H]1/C=C\O[C@]2(C)Oc3c(C)c(O)c4c(O)c(c(CN(C)C)c(O)c4c3C2=O)NC(=O)/C(C)=C\C=C[C@@H](C)[C@@H](O)[C@H](C)[C@@H](O)[C@H](C)[C@H](OC(C)=O)[C@@H]1C`, the activity change, negative = inhibition is -4.9% [at 5.75 µM] (inactive).
Consider `O=C(NCc1ccccn1)Nc1ccc(F)cc1`, for which the “activity change, negative = inhibition” value is -0.221% (inactive).
With `O=C(CCn1c(=O)oc2ccccc21)Nc1ccon1`, the “activity change, negative = inhibition” value is 2.22% (inactive).
Consider `C[C@@H](C(=O)Nc1ccc2ccccc2c1)[C@@H]1C[C@@]1(C)[C@@H](NC(=O)c1cccnc1)c1ccccc1`, for which the “activity change, negative = inhibition” value was -2.3% (inactive).
As for `CCOC(=O)C1CCN(C(=O)C2CCN(S(=O)(=O)N3CCCC3)CC2)CC1`, the “activity change, negative = inhibition” value is -0.132% (inactive).
For `CCOC(=O)c1nnn(-c2nc(OC)nc(N(C)C)n2)c1-c1ccccc1`, the “activity change, negative = inhibition” value is -6.24% (inactive).
Still for that read-out and setting: for `CCC(=O)Nc1ccccc1N1CCN(S(C)(=O)=O)CC1` the value was -0.929% (inactive).
As for `COC(=O)Cn1c(=NC(=O)CSCC(=O)Nc2cc(C)on2)sc2ccccc21`, the “activity change, negative = inhibition” value was 7.05% (inactive).
As to `COc1cccc(-n2c(SCC(=O)NC3CCCCC3)nc3n[nH]c(C)c3c2=N)c1`, the “activity change, negative = inhibition” value is 3.34% (inactive).
Regarding `CC1CCN(Cc2nc3c(c(=O)n(C)c(=O)n3C)n2CCc2ccccc2)CC1`, the “activity change, negative = inhibition” value is 13.7% (inactive).
For `CCOc1c(N2CCCCC2)c(=O)c1=O`, the “activity change, negative = inhibition” value was 10.1% (inactive).
Same read-out and setting: with `COC(=O)c1nc(NC(=O)c2ccc(Cl)cc2)n[nH]1` the figure was 1.67% (inactive).
Same read-out and setting: for `Cc1cc(Br)ccc1NC(=O)C1CCCO1` (stereo not drawn) the value was -2.73% (inactive).
For `COc1ccc(CCNC(=O)CSc2nc(C)nc3c2oc2ccccc23)cc1OC`, the “activity change, negative = inhibition” value is -0.64% (inactive).
As for `C[C@H]1O[C@@H](CC(=O)O)Cc2c1c(O)c1c(O)cc(-c3cc(=O)c4c(=O)c5c(c(=O)c=4c3=O)C[C@H](CC(=O)O)O[C@@H]5C)c(O)c1c2O`, the activity change, negative = inhibition was -3.2% [at 5.75 µM] (inactive).
With `CC(=O)/C(C)=N\O`, the activity change, negative = inhibition entry is “inactive”.
With `CCOC(=O)CSc1nnc(CNc2nc(-c3ccccc3)cs2)n1C`, the “activity change, negative = inhibition” value is 6.67% (inactive).
Take `CCCCn1nnnc1NCc1cc(OC)c(OC)c(OC)c1`: the “activity change, negative = inhibition” value was -0.286% (inactive).
Still for that read-out and setting: with `NC(=S)c1ccc(C(N)=S)o1` the figure was -5.48% (inactive); with `O=C(CSc1nc2ccccc2o1)N1CCN(c2ccc(Cl)cc2)CC1`, -1.31% (inactive).
Consider `COc1cccc2sc(Nc3nc(C)c(C(C)=O)s3)nc12`, for which the “activity change, negative = inhibition” value is -2.42% (inactive).
In the case of `Nc1scc(-c2ccncc2)c1Cl`, the “activity change, negative = inhibition” value is -0.348% (inactive).
As for `O=C(CSc1nnc(-c2ccco2)o1)NCC(=O)c1ccccc1`, the “activity change, negative = inhibition” value was -2.2% (inactive).
In the case of `CCOC(=O)c1cc(-c2nnc(-c3cc(OC)c(OC)c(OC)c3)o2)c(C)nc1C`, the “activity change, negative = inhibition” value is 3.14% (inactive).
Consider `CC(C)(O/N=C(\C(=O)N[C@@H]1C(=O)N2C(C(=O)[O-])=C(C[n+]3ccccc3)CS[C@@H]12)c1csc(N)n1)C(=O)O`, for which the Potency was 3.98 µM (active).
With `COc1cccc(-n2c(Cc3cc(=O)[nH]c(=O)[nH]3)nnc2SCC(=O)Nc2ccccc2)c1`, the “activity change, negative = inhibition” value is 11.9% (inactive).
Turning to `O=C(CS(=O)(=O)c1cn(Cc2cccc(F)c2)c2ccccc12)N1CCCCC1`, the “activity change, negative = inhibition” value was -1.35% (inactive).
Take `COc1ccccc1-c1nnc(SCC(=O)Nc2cc(C)on2)o1`: the “activity change, negative = inhibition” value is -4.26% (inactive).
Consider `COc1ccccc1CN1CC2(CCN(S(=O)(=O)c3ccccc3)CC2)C1`, for which the “activity change, negative = inhibition” value is -1% (inactive).

The values above are taken from PubChem BioAssay AID584 (National Center for Advancing Translational Sciences (NCATS), 2007).
